The structures appear in SMILES notation. About 1,300 (0.68%) of roughly 190,000 compounds were called active. Only a selection was taken, and actives are over-represented in it overall. A number with no mark means an inactive call. Rule as the data show it: active = inhibition above about 50%; inactive = the rest.

By inhibition is commonly meant the drop in the measured response relative to a control, in per cent.

For the experiment, the target named is Mannose-6-phosphate isomerase (Homo sapiens) (UniProt P34949). Put plainly: human PMI inhibitors, high substrate, primary screen, biochemical, fluorescence intensity, high mannose 6-phosphate (AID 1220). The note with it: recombinant PMI enzyme, coupled fluorescence intensity; at 20 µM; hits give high values.
Chain of Mannose-6-phosphate isomerase (Homo sapiens) (P34949 whole entry, looked up): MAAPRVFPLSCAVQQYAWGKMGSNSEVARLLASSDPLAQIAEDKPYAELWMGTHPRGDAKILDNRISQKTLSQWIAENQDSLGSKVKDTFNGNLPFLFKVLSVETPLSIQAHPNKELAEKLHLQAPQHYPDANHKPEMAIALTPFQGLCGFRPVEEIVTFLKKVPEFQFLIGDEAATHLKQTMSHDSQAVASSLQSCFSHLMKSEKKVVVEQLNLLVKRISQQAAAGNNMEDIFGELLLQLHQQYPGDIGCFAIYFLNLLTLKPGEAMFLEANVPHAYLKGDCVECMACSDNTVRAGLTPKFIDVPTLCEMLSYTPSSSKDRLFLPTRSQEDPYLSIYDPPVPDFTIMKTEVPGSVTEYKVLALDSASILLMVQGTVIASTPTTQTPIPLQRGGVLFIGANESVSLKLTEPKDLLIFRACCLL
Regarding `COCC(=O)N/N=C/c1c(C)[nH]n(-c2ccccc2)c1=O`, the inhibition is -4.5%.
With `COc1ccc(NC(=O)/C=C/c2ccc3c(c2)OCO3)cc1` the figure was 8.9%.
With `Cc1c(NC(=O)C2CCCO2)cccc1[N+](=O)[O-]` (stereo unspecified) the figure was 0.2%.
With `Cc1cc(C)nc(NC(=O)c2cc(Br)ccc2Cl)n1`, the inhibition is -2.5%.
Regarding `CCCn1cc(S(=O)(=O)CC(=O)Nc2ccc(OC)cc2OC)c2ccccc21`, the inhibition is 56.6% (active).
Next, `CSc1ccc(C2C(C#N)=C(N)N(c3ccccc3)C3=C2C(=O)CCC3)cc1` (stereo unspecified): 29.9%; `CCCCC(=O)Nc1cc2nn(-c3ccc(OC)cc3)nc2cc1C`: 10.9%.
With `CC(=O)c1cc2c(cc1NC(=O)CCc1ccccc1)OCO2` the figure was 0.5%.
Next, `CCN1/C(=C/c2ccc3cc(C)ccc3[n+]2CC)Sc2cc(C)ccc21`: 15%.
Take `CC1(C)CC(=O)C2=C(C1)NC(=O)CC2c1ccc(F)cc1` (stereo unspecified): the inhibition is -3.1%.
Regarding `c1ccc2c(c1)ccc1ncccc12`, the inhibition was -5.5%.
Consider `Cc1cc([N+](=O)[O-])cc2c1NC(=O)C2(O)N1CCOCC1` (stereo unspecified), for which the inhibition is 16.7%.
Next, `O=C(CNc1cccc2ccccc12)c1ccc([N+](=O)[O-])cc1`: 57.5% (active); `CN(C)c1ccc(/C=N/Nc2cc(N3CCOCC3)nc(N3CCOCC3)n2)cc1`: 60.4% (active); `CCOC(=O)C1=C(CSc2nc(-c3ccccc3)ccc2C#N)OC(N)=C(C#N)C1c1ccc(OC)cc1` (stereo unspecified): 29.4%.
In the case of `COc1ccc(C(=O)CCN2CCN(c3ccccc3F)CC2)cc1`, the inhibition was 17.7%.
With `CCOC(=O)N1CCN(c2cc(NCCC(=O)O)c3c4c(onc24)-c2ccccc2C3=O)CC1`, the inhibition is -2.8%.
In the case of `COc1ccc(OCC(O)COc2ccc(OC)cc2)cc1`, the inhibition was -1.9%.
For `CCOC(=O)C1=C(CSc2nc(CC)c(C)cc2C#N)OC(N)=C(C#N)C1c1ccc(OC)cc1` (stereo unspecified), the inhibition was 52.3% (active).
For `CN1C(=O)c2ccc(NC(=S)NC(=O)C(C)(C)C)cc2C1=O`, the inhibition was 8.4%.
Next, `CN(C)c1cc[nH]c(=O)c1C#N`: 6.4%; `CC(=O)Nc1cccc(NC(=S)Nc2ccc(F)c(Cl)c2)c1`: 41.1%; `N#CC1=C2SCN(Cc3ccco3)CN2C(=O)CC1c1ccc(Cl)cc1` (stereo unspecified): 53.5% (active).
Next, `CCOc1ccc(N2C(=O)/C(=C/c3ccc(C)o3)N(C)C2=S)cc1`: 43.2%; `CC1(C)NC(=O)N(CC(O)COc2ccc(-c3ccccc3)cc2)C1=O` (stereo unspecified): -0.4%; `O=c1c2c(-c3ccc([N+](=O)[O-])cc3)csc2nc2n1CCC2`: 28.9%.
Take `Cc1ccc2c(c1C)OC(=O)CC2(C)C`: the inhibition is -5.5%.
As for `CC(C)c1ccc(NC(=O)C(c2ccc3c(c2)OCO3)N2CCCCC2)cc1` (stereo unspecified), the inhibition was 10.5%.
Next, `CC1CCCCC1NCc1cccc([N+](=O)[O-])c1` (stereo unspecified): 2.2%; `CNC(=O)/C(C#N)=C/c1ccc(-c2ccccc2[N+](=O)[O-])o1`: 61% (active); `CCOC(=O)CNC(=O)CSc1nnc(SCC(=O)NCC(=O)OCC)s1`: -6.4%.
Next, `COC(=O)C1=C(C(=O)OC)SC(=C2C(=S)C(C)(C)N(C(=O)CC(C)C)c3ccccc32)S1`: 33%; `COCCCNC(=O)c1cc(C(=O)c2c(-c3c(Cl)cccc3Cl)noc2C)c[nH]1`: -2.4%; `CCC(=O)Nc1cccc(C(=O)/C=C/c2ccc(F)cc2)c1`: 9.5%.
As for `N#CC1=C(N)C(C#N)(C#N)C(c2ccc[nH]2)C2CCCC=C12` (stereo unspecified), the inhibition is 35.1%.
In the case of `CC(C)(C)c1ccc(C(=O)NNc2cc(N3CCOCC3)nc(N3CCOCC3)n2)cc1`, the inhibition was 48.8%.
Next, `O=C(CSc1nc(O)cc(=O)[nH]1)N1c2ccccc2Sc2ccccc21`: 7.8%; `Cc1ccc(Nc2nc3ccccc3c(=O)[nH]2)cc1C`: -5%.
Next, `CC(On1c(-c2ccccc2)nc2ccc(Cl)cc21)C(=O)O` (stereo unspecified): -10.3%; `CCN(CC)C(=O)c1cn(CC)c(=O)c2cc(OC)c(OC)cc12`: -0.2%.
Turning to `Cc1ccc([N+](=O)[O-])cc1NC(=O)C[n+]1ccccc1`, the inhibition is 22.2%.
With `CCOc1cc(NC(=S)NCC2CCCO2)c(OCC)cc1NC(=O)c1ccccc1` (stereo unspecified) the figure was 17.7%; with `O=C(CNCCC1=CCCCC1)Nc1ccccc1N1CCCCC1`, -0.7%; with `O=C(COc1ccccc1)NCCSCc1ccco1`, 5.1%.
Next, `N#Cc1c(NCCN)nc(NCc2ccccc2)c2c1CCN(Cc1ccccc1)C2`: 52.6% (active); `COc1cc(/C=C2\CC/C(=C\c3cc(OC)c(OC)c(OC)c3)C2=O)cc(OC)c1OC`: 11.2%.
Next, `CC(C)c1ccccc1NC(=S)NCc1ccccc1F`: 1.9%.
For `COC(=O)c1ccc(NC(=S)NC(=O)c2c(Cl)cnn2C)cc1`, the inhibition was -3.2%.
Next, `CCOc1ccccc1NS(=O)(=O)c1c(C)noc1C`: 54.2% (active).
Next, `CCc1nc2ccccc2c(C(=O)Oc2cccc3cccnc23)c1C`: 7.3%; `COc1ccc(/C=N/NC(=O)c2nn(-c3ccc(C)c(C)c3)c(=O)c3ccccc23)cc1`: 22.6%.
With `CCSc1nc2ccc(OC)cc2cc1C#N`, the inhibition was 14.3%.
Regarding `CC(C)CN(C(=O)CN1CCN(c2ccc(F)cc2)CC1)c1c(N)n(CC(C)C)c(=O)[nH]c1=O`, the inhibition was -8.7%.
Next, `CCCCN1C(=O)/C(=C/C=C2\SCCN2C)SC1=S`: 53.5% (active); `CCOC(=O)c1ccccc1NC(=O)COC(=O)C1=COCCO1`: 3.8%.
Turning to `Cc1oc(/N=C/c2c(O)ccc3ccccc23)c(C#N)c1C`, the inhibition was 53.7% (active).
For the molecule `COc1ccc(S(=O)(=O)NC(CC(=O)NCC2CCCO2)c2ccco2)cc1` (stereo unspecified), the inhibition was 8%.
With `CN1/C(=N\O)c2cccc3cccc1c23` the figure was 42.5%.
With `Cc1nc2cc3nc(C(F)(F)F)[nH]c3cc2[nH]1` the figure was 52.2% (active); with `COc1ccc2nc(NC(=O)Nc3cccc4ccccc34)sc2c1`, 58.6% (active); with `COc1ccc2nc(N)sc2c1`, -1.6%.
With `Cn1c(CNc2nc3ccccc3n2C)nc2ccccc21` the figure was 3.4%.
For the molecule `Cc1ccc(Cl)cc1-c1ccc(C=Nc2ccc(N3CCOCC3)cc2)o1`, the inhibition is 52.4% (active).
With `CC(C)(C)n1nnnc1SCC(=O)Nc1nn(-c2ccccc2)nc1C(N)=O`, the inhibition is 0.7%.
Next, `O=C(O)C1C2CCC(O2)C1C(=O)Nc1ccc(O)cc1` (stereo unspecified): 54.4% (active); `Cc1ccc(Cl)cc1N1CCN(C(=O)CCC(=O)O)CC1`: -5.1%; `COc1ccc(/C=N/NC(=O)c2cccc(NC(C)=O)c2)c(C(=O)O)c1OC`: -6.4%.
Regarding `CCCc1ccc(-c2cc(N)n[nH]2)cc1`, the inhibition is -0.8%.
As for `CCOC(=O)c1cc2c(ccn2C)n1Cc1cc(C)ccc1C`, the inhibition was 22.9%.
Next, `O=C1CN2NC(=S)N(c3ccccc3)C2=CN1c1ccc(Cl)cc1`: -1.1%; `C=CCn1c(=N)c(C(=O)OCC)cc2c(=O)n3cc(C)ccc3nc21`: -2.4%; `Cc1cc(C)n(CCN(C)c2nc3nonc3nc2NC2CC2)n1`: 14.8%.
With `Oc1ccc(/C=N/Nc2nc(N3CCCC3)nc(N3CCCC3)n2)cc1O` the figure was 27%.
`CCN(C(=O)CN1CCN(c2ccccc2)CC1)c1c(N)n(Cc2ccccc2)c(=O)[nH]c1=O`: the inhibition is 7.8%.
Next, `Cc1ccc(CSC2=NCCN2C(=O)C2CC2)cc1`: -1.1%.
With `O=C(Cc1cccc2ccccc12)Nc1ccc(OC(F)F)c(Cl)c1` the figure was 10%; with `Cc1ccccc1NC(=S)NCc1ccc(Cl)cc1`, 9.2%.
Turning to `CC1=CC(C)(C)N(C(=O)CSc2ncn[nH]2)c2ccccc21`, the inhibition is -9.5%.
Next, `Cc1cc(C)c2cc(CNC3CCCC3)c(Cl)nc2c1`: 3.4%; `C/C(=N\NC(=O)CNc1cccc(C)c1)c1ccc(Br)s1`: 14.6%; `Cc1ccc(OCC(=O)c2cc(C)c(C)cc2C)c([N+](=O)[O-])n1`: 4.2%.
Next, `COc1cccc(N=Cc2c[nH][nH]c2=O)c1`: 16.7%; `CC1CCCC(C)N1C(=O)CSc1nc2ccccc2s1` (stereo unspecified): 0.3%.
Next, `COCCn1c(N)c(S(=O)(=O)c2cccs2)c2nc3ccccc3nc21`: 4.3%; `COc1ccc(-n2cc(CNCCCn3ccnc3)c(-c3ccccc3Cl)n2)cc1`: 1.9%.
Turning to `COc1ccc(C2C(C#N)=C(N)Oc3cc(C)n(CCN4CCOCC4)c(=O)c32)cc1OC` (stereo unspecified), the inhibition is -0.4%.
For `CC(C)Cc1nnc(NC(=O)CSc2nc(N)cc(=O)[nH]2)s1`, the inhibition is -6.4%.
Next, `COc1ccc(NC(=O)C(c2cc3c(cc2[N+](=O)[O-])OCO3)N(C)C)cc1` (stereo unspecified): 55.6% (active).
As to `CC(C)C(=O)NC(c1ccco1)c1c(O)ccc2ccccc12` (stereo unspecified), the inhibition was 56.9% (active).
Regarding `O=[N+]([O-])c1cccc(C2Nc3cccc4cccc(c34)N2)c1`, the inhibition was -12.5%.
As to `OCCOCCOc1ccc(-c2nn[nH]n2)cc1`, the inhibition was -12.5%.
With `COCCCNC(=O)Cc1ccccc1OC` the figure was -3.4%; with `Cc1cnc(CN2CCc3c([nH]c4ccccc34)C2CC(C)C)[nH]1` (stereo unspecified), 11.2%.
Next, `CCOC(=O)C1=C(C)Nc2ncnn2C1c1ccccc1F` (stereo unspecified): -19.1%; `Cc1ccc(S(=O)(=O)N2CCN(Cc3nc4ccccc4[nH]3)CC2)cc1C`: -2.8%.
Next, `C/C=C(\C)CN1CCc2cc(OC)c(OC)cc2C1`: -34.9%.

The values are drawn from PubChem BioAssay AID1220 (Sanford-Burnham Center for Chemical Genomics, 2008).
